CBFb RUNX1 block: inhibitors of human CBF-beta and RUNX1 interaction. AID 1477. AlphaScreen CBFb-His/RUNX1-biotin binding, biochemical. Q01196+Q13951. Potency, µM (top dose mostly 59.8 µM), without a hit: at the highest dose activity, negative = inhibition, most hits filed as inhibitors. 230,000 tested, under 10 active; note: % of control where 0% means no effect
Target sequence (Q01196 whole entry, looked up): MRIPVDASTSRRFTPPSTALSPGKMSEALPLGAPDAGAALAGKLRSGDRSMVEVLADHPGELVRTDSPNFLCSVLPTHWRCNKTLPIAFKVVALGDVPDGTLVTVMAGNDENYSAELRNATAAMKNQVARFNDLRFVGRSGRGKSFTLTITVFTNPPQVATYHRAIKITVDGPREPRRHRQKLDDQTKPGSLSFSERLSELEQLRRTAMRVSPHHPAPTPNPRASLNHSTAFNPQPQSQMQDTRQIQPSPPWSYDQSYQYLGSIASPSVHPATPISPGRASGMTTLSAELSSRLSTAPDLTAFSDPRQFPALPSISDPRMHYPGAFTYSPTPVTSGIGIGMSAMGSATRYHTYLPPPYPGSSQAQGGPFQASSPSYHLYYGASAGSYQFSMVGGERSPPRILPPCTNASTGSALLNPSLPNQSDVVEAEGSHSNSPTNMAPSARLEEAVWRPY
Target sequence (Q13951 whole entry, looked up): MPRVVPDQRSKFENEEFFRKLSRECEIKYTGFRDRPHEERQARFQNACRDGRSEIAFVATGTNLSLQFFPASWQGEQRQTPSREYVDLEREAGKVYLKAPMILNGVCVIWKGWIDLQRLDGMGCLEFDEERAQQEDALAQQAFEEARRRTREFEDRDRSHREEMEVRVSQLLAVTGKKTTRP
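CBFb-His/RUNX1-biotin, 30 nM each, preincubated 20 min RT; compound 15 min RT; Ni + streptavidin beads 50 ng each, 90 min RT; AlphaScreen read.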
Tau fibril FP: tau fibrillization inhibition (FP) | P10636 | K18 P301L tau heparin fibrillization, Alexa594 FP, 6 h | Potency, µM (highest dose often 57.7 µM), inactives show at the highest dose activity, negative = inhibition, hits mostly inhibitors | 280,000 compounds, 0.39% hits | AID 1468; note: potency is the fitted concentration of half-maximal effect; % is set by controls: 0 for no effect and ±100 for the full control effect; nearly all actives have a fitted effect of over 55% in size
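K18 P301L tau (15 uM unlabeled/0.24 uM Alexa 594-labeled, final) + compound + heparin 20 uM final; 100 mM NaOAc pH 7; 6 hr 37 C; ThT 30 uM final added, 1 hr RT; FP ex 555/em 632 nm.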
Tau fluor cs: counter-screen for tau fibril formation inhibitors. Potency, µM (doses to about 57.7 µM), without a hit: at the top dose activity change, negative = decrease. tau K18 P301L Alexa594 fluorescence, heparin fibrillization. 280,000 compounds, 0.93% hits; note: potency is the fitted concentration of half-maximal effect; % is set by controls: 0 for no effect and ±100 for the full control effect; nearly all actives have a fitted effect of over 55% in size
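Human K18 P301L tau (15 uM unlabeled plus 0.24 uM Alexa 594-labeled, final) in 100 mM sodium acetate pH 7 was mixed with compound and 20 uM heparin and incubated 6 hr at 37 C.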
LMNA splice mod: changes lamin A minigene splicing in HeLa cells. 200,000 compounds, 0.01% hits. HeLa LMNA splicing GFP/RFP minigene ratio, 48 h. Potency, µM (doses to about 46.1 µM), inactives show at the top dose ratio change, negative = inhibition, actives largely listed as inhibitors; active = well fitted inhibition curve with a large enough effect in the signal ratio, with a control signal flat, not every such curve was filed as active; inconclusive = small, poorly fitted or top-dose-only effect, or effect the other way, or a change in a side signal; the % refers to the signal ratio; note: potency is the fitted concentration of half-maximal effect; % is set by controls: 0 for no effect and ±100 for the full control effect
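Read-out is the ratio of GFP to DsRed2 object intensity, acquired by 488 nm laser-scanning cytometry on HeLa lamin A-EGFP minigene reporter cells. Compound incubation 48 hrs at 37 °C in Opti-MEM with 2% FBS; DMSO 0.5% final.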
JMJD2E inh: JMJD2E (human) inhibition; B2RXH2; JMJD2E catalytic domain, FDH-coupled NADH fluorescence (FDH is formaldehyde dehydrogenase); Potency, µM (highest dose often 57.1 µM), without a hit: at the highest dose activity change, negative = inhibition, most hits filed as inhibitors; 230,000 compounds, 1.6% hits; AID 2147; active = well fitted inhibition curve with a large enough effect, not every such curve was filed as active; inconclusive = small, poorly fitted or top-dose-only effect, or another doubt; inactive = no such curve, though single readings can be large or run the other way;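 note: potency is the fitted concentration of half-maximal effect; 0% = wells with enzyme and -100% = buffer wells without enzyme; nearly all actives have a fitted effect of over 50% in size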
Tau ThT inhib: blocks human tau fibril formation measured by thioflavin T. P10636. recombinant tau K18 P301L, heparin-induced fibrillization, ThT fluorescence. Potency, µM (highest dose often 57.4 µM), for inactives: top-dose activity, negative = inhibition, most hits filed as inhibitors. 270,000 compounds, 2.1% hits. AID 1460; note: potency is the fitted concentration of half-maximal effect; % is set by controls: 0 for no effect and ±100 for the full control effect; nearly all actives have a fitted effect of over 55% in size
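Using a mix of unlabeled (15 uM) and Alexa 594-labeled (0.24 uM) tau K18 P301L, heparin-triggered fibrillization over 6 hr at 37 C was scored by ThT fluorescence.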
An asterisk follows results filed as active; ? = inconclusive; . = no result shown; [ ] = dose if it differs, or a comment. An excerpt weighted towards active compounds, which were near 3.2% of everything screened. Unless noted, calls come from the whole dose curve; as a rule, active = well fitted curve in the direction sought with a large enough effect; inconclusive = small, poorly fitted or top-dose-only effect, or another doubt; inactive = no such curve, though single readings can be large; an effect the other way counts as inactive or inconclusive.

SMILES	CBFb RUNX1 block	Tau fibril FP	Tau fluor cs	LMNA splice mod	JMJD2E inh	Tau ThT inhib
COc1ccc(-c2nc(SCC(=O)NC3CCCC3)c(-c3ccccc3)[nH]2)cc1OC	.	?	14µM*[quencher]	.	.	?
CCCN1C(=O)/C(=C/c2ccc(N3CCCC3)c(C)c2)NC1=S	-3%	?	8.9µM*[quencher]	?	-13%	?
CC(C)NC(=O)c1cnc2sc(N3CCCCCC3)nn2c1=O	.	-1%	2%	12%[46 µM]	.	2%
CCC(=O)N1CCc2cc(S(=O)(=O)Nc3cc(C)ccc3OC)ccc21	.	1%	-8%	.	.	1%
Cc1ccc(C(=O)/C=C/c2c[nH]c3ccccc23)cc1	2%	-14%	14µM*[quencher]	?	?	?
CCOc1ccc(NC(=O)Cn2c(=O)n(Cc3nc(-c4ccccc4)no3)c(=O)c3ccccc32)cc1	.	?	-1%	.	.	?
COc1ccc(OC)c(CCNC(=O)CCc2cn(Cc3cc(C)ccc3C)c3ccccc23)c1	.	?	-6%	.	.	-3%
CCC(=O)N1CCc2cc(Br)cc(S(=O)(=O)CCC(=O)NCc3ccccc3)c21	.	-4%	-11%	.	.	-3%
Cc1ccc(NC(=S)/C(=C(\[O-])c2ccc(Cl)s2)[n+]2cccc(CO)c2)cc1C	11%	-5%	-25%	.	-6%	?
CC(C)Cc1nn2c(=O)cc(COC(=O)c3cccc(NS(C)(=O)=O)c3)nc2s1	.	-4%	-12%	?	.	-14%
N#CC1=C(N)NC(SCC(=O)Nc2ccccc2)=C(C#N)C12CCCCC2	2%	-3%	-30%	-10%	5%	-6%
CCOc1ccc(/C=N/NC(=O)Cc2csc(Nc3cccc(C(F)(F)F)c3)n2)cc1	-17%	0%	10µM*[quencher]	?	-10%	?
Cc1ccc(Cl)cc1NC1=C/C(=N\S(=O)(=O)c2cccs2)c2ccccc2C1=O	.	-2%	?	?	?	4.5µM*
O=c1[nH]n2c(=O)c3c([nH]c2c1N=Nc1cccc(Cl)c1)CCCC3	7%	-6%	?	?	1%	2.8µM*
Cc1cc(O)c2c(c1O)C(=O)C(O)=C(O)C2=O	.	18µM*	?	.	?	13µM*
N#CC(C#N)=C1C=C2C=C(N3CCCCC3)CCC2CC1 (stereo unspecified)	5%	-13%	?	?	-29%	?
O=C(NO)c1ccccc1	4%[21.7 µM]	.	.	.	.	.
COc1cccc(C2NC(=O)c3n[nH]c(-c4cccs4)c32)c1 (stereo unspecified)	.	0%	-14%	.	.	-7%
O=C(O)c1cc(Nc2nc(N3CCOCC3)nc(N3CCOCC3)n2)ccc1Cl	12%	5%	4%	-2%	0%	-8%
COc1ccc(N2C(=O)CC(Sc3ncn[nH]3)C2=O)c(OC)c1 (stereo unspecified)	-2%	3%	5%	0%	2.8µM*	?
COc1ccc(/C=C2\SC(=N)N(c3nccs3)C2=O)cc1OC	-26%	9%	-11%	?	-6%	10µM*
Cc1cc(/C=C(\C#N)C(=O)Nc2ccccc2)c(C)n1-c1ccc2c(c1)OCO2	3%	3%	-27%	?	25µM*	?
COc1ccc(-c2[nH]c(-c3ccc(C)cc3)nc2SCC(=O)Nc2nccs2)cc1	2%	?	18µM*[quencher]	-18%	2%	?
CN(C)c1ccc(NC(=S)NC(=O)/C=C/c2ccc(Cl)cc2)cc1	-4%	-6%	?	-3%	-7%	10µM*
CCN(CC)c1ccc2cc(/C(N)=N/NC(=O)c3cccs3)c(=O)oc2c1	17%	-7%	-4%	.	-1%	0.79µM*
O=C(/C=C/c1ccc(O)cc1)OC[C@H]1O[C@@H](Oc2c(-c3ccc(O)cc3)oc3cc(O)cc(O)c3c2=O)[C@H](O)[C@@H](O)[C@@H]1O	-1%	.	.	.	.	.

From PubChem
